Laboratory results: PubChem BioAssay (NCATS)
Inconclusive results are not listed. A number with no mark means an inactive call. The source made the active and inactive calls. Calls follow the shape of the dose curve; as a rule, active = well fitted inhibition curve with a large enough effect; inconclusive = small, poorly fitted or top-dose-only effect; inactive = no such curve, though single readings can be large or run the other way.

tested on: Zika virus NS2B-NS3 protease (unlinked complex); assay: Primary screen GU Rhodamine qHTS for Zika virus inhibitors: Unlinked NS2B-NS3 protease assay (AID 1347159); conditions: Recombinant ZIKV NS2B-NS3 protease, Rhodamine110 substrate fluorescence; series mostly up to 107 µM; activity change, negative = inhibition: at the top concentration; also: nearly all actives have a fitted effect of over 60% in size
Description: Avindra Nath, Ph.D., National Institute of Neurological Disorders and Stroke (NINDS), Bethesda, MD
Radhakrishnan Padmanabhan, Ph.D., Georgetown University (GU), Washington D.C.
Zika Virus causes congenital defects, including microcephaly and is associated with Guillain-Barre syndrome, eningoencephalitis and myelitis in infected adult. […] Using a target-based approach, we hope to establish a screening paradigm to uncover novel, cell-active NS2B-NS3 protease (Zika Virus) specific inhibitors from NCATS' collection of small molecules using qHTS.
Four assay panel was created to identify potential Zika Virus inhibitors. Namely, (1) GU unlinked NS2B-NS3 AMC tagged protease qHTS, (2) GU unlinked NS2B-NS3 Rhodamine tagged protease qHTS, (3) NINDS linked NS2B-NS3 AMC tagged protease qHTS, (4) NINDS linked NS2B-NS3 Rhodamine tagged protease qHTS. Active compounds were re-acquired and re-screened to confirm inhibition. Inhibitors were further screened against various confirmatory and counterscreens in dose response format.
Early Translation Branch (ETB)
National Center for Advancing Translational Sciences (NCATS), Rockville, MD
National Institute of Health (NIH), Bethesda, Maryland
Padmanabhan lab provided the NS2B hydrophilic domain and NS3 protease domain in a noncovalent complex used for the unlinked assay. Control compound aprotinin is obtained from Thermo Scientific (#78432; Waltham, Massachusetts). Rhodamine110 substrate ([N-Cbz]-Nle-Lys-Arg-Arg-Rhod110-Arg-Arg-Lys-Nle-[N-Cbz]) was purchased from either Genscript or Bachem.
1536-well Protease (Rhodamine110 Substrate) Assay:
Briefly, 3 microL of enzyme (25 nM final concentration), in assay buffer (10 mM Tris-HCl pH 8.0 with 0.01% Tween 20) were dispensed into a 1,536-well solid-bottom black plate (Greiner Bio One, Monroe, NC). Twenty-three nL of compounds (final concentration range 7.28 nM to 114 microM) or control Aprotinin (final concentration range 3.47 nM to 114 microM) were transferred via Wako Pin-tool (Wako Automation, Richmond, VA). Samples were incubated (room temperature, protected from light) for 15 minutes followed by a 1 microL Rhodamine110 substrate addition (1.5 microM final concentration). Plates were then immediately read on a ViewLux High-throughput CCD imager (PerkinElmer, Waltham, MA) equipped with FITC fluorescence optics (480(20) nm excitation, 540(25) nm emission), then incubated (room temperature, protected from light) for 15 minutes (~15% conversion). The change in fluorescence intensity over the 15-minute reaction period was normalized against no-inhibitor and no-enzyme controls and the resulting percent inhibition data were fitted to a 4-parameter Hill equation. Aprotinin was used as intraplate control.
% is scaled to controls: 0 for no effect and ±100 for the full control effect; potency is read from the fitted curve at half-maximal effect.

Structure (SMILES) | Potency | activity change, negative = inhibition
CC(C)C(=O)c1cn(CC(=O)COc2ccc(Oc3ccccc3)cc2)c2ccc(C(=O)O)cc12 | 8.91 µM (active) | –
COC(=O)c1cc(CN2CCN(C(=N)N)CC2)cc(C(=O)N2CCN(C(=O)c3ccc(C(=N)N)cc3)CC2)c1 | – | -8.8%
COC1CC(OC2CCC3(C)C(=CCC4C3CCC3(C)C(C(C)O)CCC43O)C2)OC(C)C1OC1OC(C)C(OC2OC(COC3OC(COC4OC(CO)C(O)C(O)C4O)C(O)C(O)C3O)C(O)C(O)C2O)C(OC)C1O (stereo not given) | – | 0.333% [at 32.5 µM]
COc1cc(C2Oc3c(OC)cc(/C=C/C(=O)OC[C@H]4O[C@@H](OC(C)(C)C(=O)O)[C@H](O)[C@@H](O)[C@@H]4O)cc3C2CO)ccc1O (stereo not given in full) | – | 21.7% [at 32.5 µM]
CCOc1ccc(C(Nc2ccccn2)c2ccc3ccc(C)nc3c2O)cc1C (stereo not given) | – | -16.7%
CC(C)(O)/C=C1/C(=O)C(C)(C)C(=O)C(C)(C)C1(O)O[C@@H]1O[C@H](COC(=O)c2cc(O)c(O)c(O)c2)[C@@H](O)[C@H](O)[C@H]1O (stereo not given in full) | – | -2.63% [at 32.5 µM]
O=C1NC(Cc2ccc(O)cc2)C(=O)N2CCCC12 (stereo not given) | – | 41.4%
C=C1C(O[C@@H]2O[C@H](CO)[C@@H](O)[C@H](O)[C@@H]2O)CC2C(C)(C)C(O)CCC2(C)C1CC/C(C)=C\CO (stereo not given in full) | – | -6.16% [at 57.1 µM]
COC(=O)C1=C[C@@H](O)[C@@H](O)[C@H](O[C@@H]2O[C@H](COC(=O)/C=C/c3ccccc3)[C@@H](O)[C@H](O)[C@H]2O)C1 | – | 9.95% [at 57.1 µM]
C=CCc1ccc(O[C@@H]2O[C@H](CO)[C@@H](O)[C@H](O)[C@H]2O)c(OC)c1 | 12.6 µM (active) | –
CC/C=C/CC1=C(CCCCCCCC(=O)O)CCC1=O | – | -19.5%
COc1c(C)c(C(=O)c2ccc(N)c(C(=O)O)c2)n2ccccc12 | – | 31.4%
COc1ccccc1-n1c(SCC(=O)Nc2nc3ccc(C)cc3s2)nc2c(c1=O)SCC2 | – | 1.58% [at 57.1 µM]
CC(C)=CC/C=C(/C)[C@H]1CC[C@]2(C)[C@@H]1[C@H](O)CC1[C@@]3(C)CC[C@H](O)C(C)(C)[C@@H]3[C@@H](O[C@@H]3O[C@H](CO)[C@@H](O)[C@H](O)[C@H]3O[C@@H]3O[C@@H](C)[C@H](O)[C@@H](O)[C@H]3O)C[C@]12C (stereo not given in full) | – | -1.99% [at 32.5 µM]
O=C1NCc2nc3ccccc3c(=O)n2C1Cc1c[nH]c2ccccc12 (stereo not given) | – | 4%
C=CC1(C)C=C2C(=O)CC3C(C)(C)CCCC3(C(=O)O)C2(O)CC1 (stereo not given) | – | -28.7%
O=C1CC(c2ccc([N+](=O)[O-])cc2)=NN1c1ccccc1 | 39.8 µM (active) | –
C=C[C@H]1[C@H](O[C@@H]2O[C@H](CO)[C@@H](O)[C@H](O)[C@H]2O)OC=C(C(=O)OC)[C@H]1C[C@@H]1N[C@H](C(=O)O)Cc2c1[nH]c1ccccc21 | – | 100% [at 57.1 µM]
CC1CC(=O)C2=C(O1)OC1(C)CCC3C(C)(C)C=CC(=O)C3(C)C1C2 (stereo not given) | 28.2 µM (active) | –
CCC(C)(O)C(O)C(=O)OCc1ccc(O[C@@H]2O[C@H](CO)[C@@H](O)[C@H](O)[C@H]2O)cc1 (stereo not given in full) | – | 7.59% [at 57.1 µM]

Structure (SMILES) | Potency | activity change, negative = inhibition
C[C@@H]1CC[C@]2(C(=O)O)CC[C@]3(C(=O)O)C(=CCC4[C@@]5(C)CC[C@H](O[C@@H]6O[C@@H](C)[C@H](O[C@@H]7O[C@H](CO)[C@@H](O)[C@H](O)[C@H]7O)[C@@H](O)[C@H]6O)C(C)(C)C5CC[C@]43C)C2[C@H]1C (stereo not given in full) | – | 6.11% [at 32.5 µM]
C=C1CC[C@H]2[C@@H](/C=C(\C)C(=O)[C@@]3(OC(C)=O)C[C@H](C)[C@H](OC(C)=O)[C@@H]3[C@H]1OC(C)=O)C2(C)C | 7.94 µM (active) | –
OC[C@H]1O[C@@H](OC(CCCCc2ccc(O)cc2)CCc2ccc(O)cc2)[C@H](O[C@@H]2OC[C@](O)(CO)[C@H]2O)[C@@H](O)[C@@H]1O (stereo not given in full) | – | 20% [at 32.5 µM]
COc1c(C)c(OCC=C(C)C)cc2c1C(=O)NC2=O | – | -16.8%
CC1=C(C)C(=O)OC(C(C)C2C(O)CC3C4C5OC5C5(O)CC(OC6OC(CO)C(O)C(O)C6O)CC(O)C5(C)C4CCC32C)C1 (stereo not given) | – | 19.8% [at 32.5 µM]
CC1=C(C)C(=O)OC(C(C)(O)C2CCC3C4CC=C5CC(OC6OC(COC7OC(CO)C(O)C(O)C7O)C(O)C(O)C6O)CC(O)C5(C)C4CCC32C)C1 (stereo not given) | – | 8.69% [at 32.5 µM]
COC1=Cc2c(nc3n(c2=O)C(C)C(=O)NC3(O)C(C)C)OC=C1 (stereo not given) | – | 10.6%
C=C[C@](C)(CC/C=C(\C)C(=O)O)O[C@@H]1OC[C@H](O)[C@H](O)[C@H]1O | 25.1 µM (active) | –
COc1cc(C2c3cc(O)c(OC)cc3CC(CO)C2CO)ccc1O (stereo not given) | – | -25.5%
COc1ccc(C(=O)O[C@H]2CC(C)=CC[C@@]3(C)[C@@H](OC(C)=O)C[C@@](O)(C(C)C)[C@H]23)cc1 | – | -12.8% [at 57.1 µM]
CCCn1cnc2c(NCc3ccccc3)nc(N[C@H](CC)CO)nc21 | – | -16%
C[C@@H]1CCC2C(C)(C)[C@H](O)CC[C@]2(C)[C@@]12Cc1c(O)cc3c(c1O2)CN(CCO)C3=O (stereo not given in full) | – | -9.37% [at 57.1 µM]
CC[C@H]1OC(=O)[C@H](C)[C@@H](O[C@H]2C[C@@](C)(OC)[C@@H](O)[C@H](C)O2)[C@H](C)[C@@H](O[C@@H]2O[C@H](C)C[C@H](N(C)C)[C@H]2O)[C@@](C)(O)C[C@@H](C)[C@@H]2N[C@@H](COCCOC)OC([C@H]2C)[C@]1(C)O | – | -15.4%
CC1=C2C(=O)C=C(CO)[C@@H]2[C@H]2OC(=O)[C@H](C)[C@@H]2[C@@H](O)C1 | – | -15.1%
COC(=O)[C@@H]1C2CC3c4[nH]c5ccccc5c4CCN3CC2CC[C@@H]1O (stereo not given in full) | – | 0%
CC(=O)N[C@H]1CCN(c2ccc(C3=NOC(CN[S+](=O)([O-])C(C)C)C3)cc2F)C1 (stereo not given in full) | – | 19.2%
COC1=CC(=O)O[C@@H](/C=C/c2ccccc2)[C@@H]1O | – | 11.7%
O=C(O[C@H]1[C@@H]2C=CO[C@@H](O[C@@H]3O[C@H](CO)[C@@H](O)[C@H](O)[C@H]3O)[C@@H]2[C@@]2(CO)O[C@@H]12)c1ccc(O)c(O)c1 | – | -28.3% [at 57.1 µM]
CC(C)=CCc1ccc(Oc2c(O)cc(C)cc2CO)c(C(=O)O)c1O | 6.31 µM (active) | –
c1ccc(C(OC2CCN(CCCc3nn[nH]n3)CC2)c2ccccc2)cc1 | – | -11.3%
